The text below walks through data of PubChem BioAssay (NCI).

The panel holds about 79,000 compounds, 15% with a hit somewhere; the sample as a whole holds those more often. Values without a mark were called inactive. Activity calls are given as the source filed them. Cut-off read from the data, not from the text of the source: active = growth inhibition above about 70%; inactive = the rest.

The first test can be described thus: NCI Yeast Anticancer Drug Screen. Data for the sgs1 strain (AID 173).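 Note: 0% = growth of vehicle-only control cultures.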 Particulars: S. cerevisiae sgs1 mutant, at 100.0 µM, hits give high values. The method in brief:
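Inhibition of yeast growth served as the measure. The mutant strain was treated with each compound, and growth was normalised to cultures receiving vehicle alone.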
For the molecule `CN(C)CC(CN(C)C)C(=O)/C=C/c1ccc(Cl)cc1Cl`, the growth inhibition was 98% (active).
On the same count and under the same terms, the value for `c1ccc2c(c1)ccn2CCc1c[nH]c2ccccc12` was 95% (active); that for `CC(C)OC(=O)NNc1c(Cl)cc(Cl)cc1Cl` was 9%; that for `COc1ccc2nc3cccc([N+](=O)[O-])c3c(NCCNCCO)c2c1` was 95% (active).
On to `COc1ccc2c(c1)CCCC(Br)C2=O` (configuration not stated), for which the growth inhibition is 99% (active).
The same measure, in the same setting: to `CCC(OC(C)=O)C1CC(C(C)C)CCC1C` (configuration not stated) belongs 95% (active).
Take `O=S(=O)(c1cccc(C(F)(F)F)c1)N1c2ccccc2-n2cccc2C1c1cccnc1` (configuration not stated): the growth inhibition was 89% (active).
The same measure, in the same setting: the value for `c1ccc(-c2cc(C3CO3)c3ccccc3n2)cc1` (configuration not stated) was 98% (active); that for `COc1ccc(/C=C2\SC(=S)N(/C=C3\C(=O)N(c4ccccc4)N=C3C)C2=O)cc1OC` was 90% (active).
Regarding `CC1=CC(=C(c2ccc(N)c(C)c2)c2ccc(N)c(C)c2)C=CC1=N`, the growth inhibition is 95% (active).
Take `CC1C(c2ccccc2)SC(=N)N1C` (configuration not stated): the growth inhibition was 0%.
The same measure, in the same setting: to `CC(/C=C/c1ccc([N+](=O)[O-])o1)=N/N1CC(CN2CCOCC2)OC1=O` (configuration not stated) belongs 97% (active); to `C=CC(C)(C)N1C(=O)C(C(C)=O)=C(O)C1Cc1c[nH]c2ccccc12` (configuration not stated), 90% (active).
For `O=C1c2cccc3cccc(c23)C(=O)N1CCNCCN1C(=O)c2cccc3cccc(c23)C1=O`, the growth inhibition was 4%.
Still for that read-out and setting: to `Cc1ccc([N+](=O)[O-])c2c(NCCC[N+](C)(C)[O-])c3ccccc3nc12` belongs 81% (active); to `COC(=O)C(Cc1c[nH]c2ccccc12)N1CN(C)c2ccccc2C1=O` (configuration not stated), 99% (active).
Turning to `O=C(/N=N/C(=O)Oc1ccccc1)Oc1ccccc1`, the growth inhibition is 59%.
The same measure, in the same setting: to `COc1cc([C@@H]2c3cc4c(cc3[C@@H](NC(=O)NO)[C@H]3COC(=O)[C@H]23)OCO4)cc(OC)c1O` belongs 12%; to `CCOC(=O)/C(=C/c1cccc(Cl)c1)N(CC)CC`, 96% (active).
`CC(C)OC(=O)NNc1cccc(Cl)c1`: the growth inhibition is 98% (active).
The same measure, in the same setting: the value for `CCC(=O)C1=C(O)c2cc(OC)ccc2CC1C(=O)OC` (configuration not stated) was 37%; that for `O=S(=O)(NC1CCCC(c2ccccc2)C1)c1ccccc1` (configuration not stated) was 97% (active); that for `COc1ccc2nc3cccc([N+](=O)[O-])c3c(NCCCCCC(=O)O)c2c1` was 98% (active).
The same measure, in the same setting: the value for `CCO/C=C1\SC(=S)N(c2ccc(OCC)cc2)C1=O` was 32%; that for `COc1cc(OC)c(CSCC(NC(=O)OCC2c3ccccc3-c3ccccc32)C(=O)O)c(OC)c1` (configuration not stated) was 98% (active).
Still for that read-out and setting: the value for `COC(=O)c1ccccc1N=NNc1cccc(SC)c1` was 84% (active).
As to `CC1=NN(C(=O)c2ccccc2O)C(=O)/C1=C/c1ccco1`, the growth inhibition is 92% (active).
Consider `COc1ccccc1NC(=O)c1ccc(Cl)cc1`, for which the growth inhibition is 2%.
Still for that read-out and setting: to `CC(C)=CCC/C(C)=C/CN1C(=O)C=CC1=O` belongs 99% (active); to `O=C1CSC(c2ccccc2)N1c1ccc(-c2ccc(-n3c(-c4ccccc4)nc4ccccc4c3=O)cc2)cc1` (configuration not stated), 46%.
On the same count and under the same terms, the value for `N#CC1OB(O)c2ccccc21` (configuration not stated) was 1%; that for `O=C(NCCNCCNC(=O)c1cc(-c2ccccc2)nc2ccccc12)c1cc(-c2ccccc2)nc2ccccc12` was 22%; that for `Brc1ccc(B2Nc3ccccc3N2)cc1` was 45%.
As to `CCOP(=O)(OCC)/C(C#N)=C/c1cccc(Oc2ccccc2)c1`, the growth inhibition was 98% (active).

The next test can be described thus: NCI Yeast Anticancer Drug Screen. Data for the mlh1 rad18 strain (AID 175). Particulars: S. cerevisiae mlh1 rad18 strain growth inhibition; at 5.0 µM (retest, dose inferred, filed as 0.5); hits give high values. The method in brief:
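Compound-treated yeast growth, normalised to vehicle controls. Strain bears defined DNA repair mutations.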
In the case of `CN(C)CC(CN(C)C)C(=O)/C=C/c1ccc(Cl)cc1Cl`, the growth inhibition is 6%.
Regarding `c1ccc2c(c1)ccn2CCc1c[nH]c2ccccc12`, the growth inhibition was 3%.
Same read-out and setting: to `CC(C)OC(=O)NNc1c(Cl)cc(Cl)cc1Cl` belongs 10%; to `COc1ccc2nc3cccc([N+](=O)[O-])c3c(NCCNCCO)c2c1`, 67%; to `COc1ccc2c(c1)CCCC(Br)C2=O` (configuration not stated), 6%.
In the case of `CCC(OC(C)=O)C1CC(C(C)C)CCC1C` (configuration not stated), the growth inhibition was -1%.
The same measure, in the same setting: the value for `O=S(=O)(c1cccc(C(F)(F)F)c1)N1c2ccccc2-n2cccc2C1c1cccnc1` (configuration not stated) was 34%; that for `c1ccc(-c2cc(C3CO3)c3ccccc3n2)cc1` (configuration not stated) was -17%.
On the same count and under the same terms, the value for `COc1ccc(/C=C2\SC(=S)N(/C=C3\C(=O)N(c4ccccc4)N=C3C)C2=O)cc1OC` was 7%; that for `CC1=CC(=C(c2ccc(N)c(C)c2)c2ccc(N)c(C)c2)C=CC1=N` was 51%.
The same measure, in the same setting: the value for `CC1C(c2ccccc2)SC(=N)N1C` (configuration not stated) was 6%; that for `CC(/C=C/c1ccc([N+](=O)[O-])o1)=N/N1CC(CN2CCOCC2)OC1=O` (configuration not stated) was 63%.
As for `C=CC(C)(C)N1C(=O)C(C(C)=O)=C(O)C1Cc1c[nH]c2ccccc12` (configuration not stated), the growth inhibition was 55%.
`O=C1c2cccc3cccc(c23)C(=O)N1CCNCCN1C(=O)c2cccc3cccc(c23)C1=O`: the growth inhibition is 4%.
On the same count and under the same terms, the value for `Cc1ccc([N+](=O)[O-])c2c(NCCC[N+](C)(C)[O-])c3ccccc3nc12` was 31%.
Same read-out and setting: the value for `COC(=O)C(Cc1c[nH]c2ccccc12)N1CN(C)c2ccccc2C1=O` (configuration not stated) was -9%; that for `O=C(/N=N/C(=O)Oc1ccccc1)Oc1ccccc1` was 44%.
On the same count and under the same terms, the value for `CC1(C)CC(=O)C(/C=N/c2nc(-c3ccc(Br)cc3)cs2)=C(O)C1` was 0%; that for `CCOC(=O)/C(=C/c1cccc(Cl)c1)N(CC)CC` was -9%; that for `CC(C)OC(=O)NNc1cccc(Cl)c1` was 69%.
Consider `CCC(=O)C1=C(O)c2cc(OC)ccc2CC1C(=O)OC` (configuration not stated), for which the growth inhibition is 16%.
`O=S(=O)(NC1CCCC(c2ccccc2)C1)c1ccccc1` (configuration not stated): the growth inhibition is -26%.
Still for that read-out and setting: to `COc1ccc2nc3cccc([N+](=O)[O-])c3c(NCCCCCC(=O)O)c2c1` belongs 97% (active); to `CCO/C=C1\SC(=S)N(c2ccc(OCC)cc2)C1=O`, 29%.
For `COc1cc(OC)c(CSCC(NC(=O)OCC2c3ccccc3-c3ccccc32)C(=O)O)c(OC)c1` (configuration not stated), the growth inhibition was 5%.
Still for that read-out and setting: to `COC(=O)c1ccccc1N=NNc1cccc(SC)c1` belongs 21%.
In the case of `CC1=NN(C(=O)c2ccccc2O)C(=O)/C1=C/c1ccco1`, the growth inhibition is 27%.
Turning to `COc1ccccc1NC(=O)c1ccc(Cl)cc1`, the growth inhibition is -6%.
`CC(C)=CCC/C(C)=C/CN1C(=O)C=CC1=O`: the growth inhibition is 69%.
For `O=C1CSC(c2ccccc2)N1c1ccc(-c2ccc(-n3c(-c4ccccc4)nc4ccccc4c3=O)cc2)cc1` (configuration not stated), the growth inhibition was -20%.
In the case of `N#CC1OB(O)c2ccccc21` (configuration not stated), the growth inhibition was -115%.
Same read-out and setting: the value for `O=C(NCCNCCNC(=O)c1cc(-c2ccccc2)nc2ccccc12)c1cc(-c2ccccc2)nc2ccccc12` was 7%; that for `Brc1ccc(B2Nc3ccccc3N2)cc1` was 47%.
